This note sets out measurements from PubChem BioAssay AID434961 (Broad Institute, 2010).

Molecules are shown by their SMILES. In all, about 7,700 compounds went through this assay and about 15 (0.2%) were called active. Roughly 6% stayed inconclusive and do not appear here. The entries come from a sample that favours actives as a whole. A number with no mark means an inactive call.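 Rule for the calls: active = more than half of replicate wells with inhibition above about 18% (limit read from the data, passing the limit was not always enough); inconclusive = exactly half of replicate wells above that limit; inactive = fewer than half of replicates above it.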

The target of the test is Regulator of chromosome condensation (Homo sapiens) + GTP-binding nuclear protein Ran (Homo sapiens) + Importin subunit beta-1 (Homo sapiens) (UniProt P18754+P62826+Q14974). The test is described as follows: RanGTP/importin-beta interaction disruptors – biochemical, CFP-Ran/YFP-importin-beta FRET, RCC1, cell-free, primary screen (AID 434961).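 Note: 0% = DMSO wells and 100% inhibition = RanGDP control wells on each plate.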 The settings on record: stronger effect = higher value, concentration not given here.
The term inhibition denotes the drop in the measured response relative to a control, in per cent. As for `C[C@@H]1CN([C@@H](C)CO)C(=O)c2cccc(NC(=O)Nc3ccc(C(F)(F)F)cc3)c2O[C@H]1CN(C)C(=O)Nc1ccc(F)cc1`, the inhibition is 1.42%.
For `C[C@@H]1CN([C@H](C)CO)C(=O)c2cc(NC(=O)Nc3ccccc3)ccc2O[C@@H](C)CCCCO[C@H]1CN(C)S(=O)(=O)c1ccc(F)cc1` the value was 4.18%.
As for `C[C@H](CO)N1C[C@H](C)[C@H](CN(C)C(=O)Nc2ccccc2)Oc2ccc(NC(=O)Cc3cn(C)c4ccccc34)cc2CC1=O`, the inhibition is 2.8%.
As to `C[C@@H]1CN([C@@H](C)CO)C(=O)c2cccc(NS(C)(=O)=O)c2O[C@H]1CN(C)S(=O)(=O)c1cn(C)cn1`, the inhibition was 0.88%.
Next, `CC(C)NC(=O)N(C)C[C@H]1OCCCC[C@H](C)Oc2ccc(NC(=O)CCCN(C)C)cc2C(=O)N([C@H](C)CO)C[C@@H]1C`: -1.47%.
Regarding `Cc1noc(C)c1NC(=O)N(C)C[C@@H]1Oc2ccc(N(C)C)cc2CC(=O)N([C@H](C)CO)C[C@@H]1C`, the inhibition was 1.55%.
As for `C[C@H](CO)N1C[C@H](C)[C@H](CN(C)Cc2ccc3c(c2)OCO3)Oc2ccc(NC(=O)Nc3ccc(F)cc3)cc2CC1=O`, the inhibition is 1.05%.
Take `C[C@H](CO)N1C[C@H](C)[C@H](CN(C)C(=O)OCc2ccccc2)OCc2cn(nn2)CCCC1=O`: the inhibition is 1.83%.
For `CNC[C@@H]1OCCCC[C@@H](C)Oc2ccc(N)cc2C(=O)N([C@H](C)CO)C[C@H]1C` the value was 0.828%.
For the molecule `CC(C)NC(=O)N(C)C[C@@H]1Oc2c(NC(=O)C3CCOCC3)cccc2C(=O)N([C@H](C)CO)C[C@H]1C`, the inhibition was -0.0599%.
Regarding `C[C@H](CO)N1C[C@H](C)[C@H](CN(C)Cc2ccncc2)OCCCC[C@H](C)Oc2ccc(NC(=O)CCCN(C)C)cc2C1=O`, the inhibition was 1.3%.
For `C[C@@H]1CN([C@@H](C)CO)C(=O)Cc2cc(NC(=O)Nc3ccc4c(c3)OCO4)ccc2O[C@H]1CN(C)C(=O)NC1CCCCC1`, the inhibition is -2.22%.
On to `C[C@@H]1CN([C@H](C)CO)C(=O)c2cc(NS(C)(=O)=O)ccc2O[C@@H](C)CCCCO[C@@H]1CN(C)Cc1ccncc1`, for which the inhibition is 30% (active).
Next, `COC(=O)N(C)C[C@H]1OCc2cn(nn2)CCCC(=O)N([C@@H](C)CO)C[C@H]1C`: 18.2% (active); `C[C@@H]1CN([C@H](C)CO)C(=O)c2cccc(NC(=O)c3ccc(-c4nccs4)cc3)c2O[C@@H]1CN(C)CC1CC1`: 29.6% (active); `Cc1noc(C)c1NC(=O)Nc1ccc2c(c1)C(=O)N([C@H](C)CO)C[C@@H](C)[C@@H](CN(C)C(=O)Nc1c(C)noc1C)OCCCC[C@@H](C)O2`: 20.4% (active).
For `CNC[C@@H]1Oc2ccc(NC(=O)Nc3ccc4c(c3)OCO4)cc2CC(=O)N([C@@H](C)CO)C[C@@H]1C`, the inhibition was -0.999%.
Next, `COc1ccc(CN(C)C[C@H]2Oc3ccc(NC(=O)Nc4c(C)noc4C)cc3CC(=O)N([C@H](C)CO)C[C@@H]2C)cc1`: -6.52%; `C[C@H]1CCCCO[C@H](CN(C)Cc2ccc(C(=O)O)cc2)[C@@H](C)CN([C@@H](C)CO)C(=O)c2cc(NC(=O)Nc3ccc(F)cc3)ccc2O1`: 5.7%; `C[C@H]1CN([C@@H](C)CO)C(=O)c2cccc(NS(=O)(=O)c3ccc(Cl)cc3)c2O[C@H]1CN(C)S(=O)(=O)c1cn(C)cn1`: -0.913%.
For the molecule `C[C@H](CO)N1C[C@H](C)[C@H](CN(C)C(=O)Nc2cccc3ccccc23)OCCCC[C@H](C)Oc2ccc(NC(=O)c3ccncc3)cc2C1=O`, the inhibition was 0.239%.
For `C[C@@H]1CN([C@H](C)CO)C(=O)c2cccc(NS(=O)(=O)c3cn(C)cn3)c2O[C@H]1CN(C)C` the value was -0.231%.
`Cc1noc(C)c1NC(=O)N(C)C[C@H]1Oc2ccc(NC(=O)Cc3ccccc3)cc2C(=O)N([C@H](C)CO)C[C@H]1C`: the inhibition is 4.11%.
Consider `C[C@H]1CN([C@@H](C)CO)C(=O)c2cccc(NS(=O)(=O)c3cccs3)c2O[C@H]1CN(C)Cc1ccc(C(=O)O)cc1`, for which the inhibition was -1.12%.
As to `Cc1noc(C)c1NC(=O)Nc1ccc2c(c1)C(=O)N([C@H](C)CO)C[C@H](C)[C@@H](CN(C)C(=O)Nc1c(C)noc1C)OCCCC[C@@H](C)O2`, the inhibition was 0.0737%.
Take `C[C@H](CO)N1C[C@H](C)[C@H](CN(C)C(=O)c2ccccc2)OCc2cnnn2CCCC1=O`: the inhibition was 3.45%.
Take `C[C@H](CO)N1C[C@H](C)[C@@H](CN(C)S(=O)(=O)c2cccs2)Oc2ccc(NC(=O)Cc3ccccc3)cc2CC1=O`: the inhibition is 19.8% (active).
Consider `CC(C)NC(=O)N(C)C[C@@H]1Oc2c(NS(=O)(=O)c3ccccc3)cccc2C(=O)N([C@H](C)CO)C[C@H]1C`, for which the inhibition is 4.93%.
Take `CC(C)NC(=O)Nc1ccc2c(c1)C(=O)N([C@@H](C)CO)C[C@@H](C)[C@H](CN(C)S(=O)(=O)c1cccs1)OCCCC[C@H](C)O2`: the inhibition was 3.77%.
Regarding `C[C@@H]1CN([C@H](C)CO)C(=O)Cc2cc(NC(=O)Nc3ccc4c(c3)OCO4)ccc2O[C@@H]1CN(C)CC1CC1`, the inhibition is 24.2% (active).
As to `COc1ccc(CN(C)C[C@H]2Oc3ccc(NC(=O)Cc4cn(C)c5ccccc45)cc3C(=O)N([C@H](C)CO)C[C@H]2C)cc1`, the inhibition is -2.11%.
`C[C@@H]1CCCCO[C@H](CN(C)C(=O)C2CCCCC2)[C@H](C)CN([C@@H](C)CO)C(=O)c2cc(NC(=O)c3ccncc3)ccc2O1`: the inhibition is 2%.
Turning to `C[C@H](CO)N1C[C@H](C)[C@@H](CN(C)C(=O)NC2CCCCC2)Oc2ccc(N(C)C)cc2C1=O`, the inhibition was 3.39%.
On to `C[C@@H]1CN([C@H](C)CO)C(=O)c2cc(NC(=O)C3CC3)ccc2O[C@H]1CN(C)Cc1ccc(Cl)c(Cl)c1`, for which the inhibition is 0.993%.
Regarding `Cc1noc(C)c1NC(=O)Nc1ccc2c(c1)CC(=O)N([C@H](C)CO)C[C@@H](C)[C@@H](CN(C)C(=O)NC(C)C)O2`, the inhibition is 0.926%.
As to `C[C@@H]1CN([C@H](C)CO)C(=O)c2cccc(NC(=O)c3ccc(-c4nccs4)cc3)c2O[C@@H]1CN(C)C(=O)Nc1ccccc1`, the inhibition is -1.55%.
Next, `C[C@@H]1CN([C@@H](C)CO)C(=O)c2cc(NC(=O)Nc3cccc4ccccc34)ccc2O[C@H]1CN(C)C(=O)Nc1cccc2ccccc12`: -2.16%; `C[C@H]1CN([C@@H](C)CO)C(=O)Cc2cc(NC(=O)C3CC3)ccc2O[C@H]1CN(C)Cc1ccc(Cl)c(Cl)c1`: 7.64%.
As for `C[C@@H]1CN([C@@H](C)CO)C(=O)c2cccc(NC(=O)c3ccncc3)c2O[C@H]1CN(C)S(=O)(=O)c1cccs1`, the inhibition was 0.118%.
As for `C[C@@H]1CCCCO[C@@H](CN(C)C(=O)CCC(F)(F)F)[C@@H](C)CN([C@@H](C)CO)C(=O)c2cc(NC(=O)CCC(F)(F)F)ccc2O1`, the inhibition was 17.9% (active).
Next, `C[C@H]1CCCCO[C@H](CN(C)Cc2ccc3c(c2)OCO3)[C@@H](C)CN([C@@H](C)CO)C(=O)c2cc(NC(=O)CCCN(C)C)ccc2O1`: -3.94%.
On to `C[C@@H]1CN([C@@H](C)CO)C(=O)c2cccc(NS(C)(=O)=O)c2O[C@@H]1CN(C)Cc1ccncc1`, for which the inhibition was 0.304%.
Regarding `C[C@H](CO)N1C[C@H](C)[C@H](CN(C)C)Oc2ccc(NS(C)(=O)=O)cc2C1=O`, the inhibition is 4.53%.
For the molecule `C[C@@H]1CCCCO[C@@H](CN(C)S(=O)(=O)c2ccccc2)[C@@H](C)CN([C@@H](C)CO)C(=O)c2cc(NS(C)(=O)=O)ccc2O1`, the inhibition is 1.15%.
Next, `C[C@@H]1CCCCO[C@@H](CN(C)C(=O)c2ccncc2)[C@@H](C)CN([C@@H](C)CO)C(=O)c2cc(NS(=O)(=O)c3cccs3)ccc2O1`: -2.75%; `C[C@@H]1CN([C@@H](C)CO)C(=O)Cc2cc(NS(=O)(=O)c3cn(C)cn3)ccc2O[C@H]1CN(C)S(=O)(=O)c1ccc(Cl)cc1`: -7.4%; `C[C@H](CO)N1C[C@H](C)[C@@H](CN(C)Cc2ccncc2)Oc2c(NS(C)(=O)=O)cccc2C1=O`: 29.9% (active).
Turning to `C[C@H]1CN([C@@H](C)CO)C(=O)c2cc(NC(=O)C3CC3)ccc2O[C@@H]1CN(C)Cc1ccc(Cl)c(Cl)c1`, the inhibition is -5.2%.
Consider `C[C@@H]1CN([C@@H](C)CO)C(=O)c2cc(NS(C)(=O)=O)ccc2O[C@@H](C)CCCCO[C@H]1CN(C)C(=O)Cc1ccccc1`, for which the inhibition is 20.6% (active).
Turning to `C[C@@H]1CN([C@H](C)CO)C(=O)c2cc(NS(=O)(=O)c3cn(C)cn3)ccc2O[C@@H](C)CCCCO[C@@H]1CN(C)C`, the inhibition was -0.00982%.
As for `C[C@H]1CN([C@@H](C)CO)C(=O)c2cccc(NS(=O)(=O)c3cn(C)cn3)c2O[C@H]1CN(C)C`, the inhibition was 31% (active).
Next, `Cc1noc(C)c1S(=O)(=O)Nc1cccc2c1O[C@@H](CN(C)Cc1ccc(C(F)(F)F)cc1)[C@@H](C)CN([C@@H](C)CO)C2=O`: -1.54%; `Cc1noc(C)c1NC(=O)N(C)C[C@@H]1Oc2c(NS(C)(=O)=O)cccc2C(=O)N([C@H](C)CO)C[C@H]1C`: -0.0899%.
On to `Cc1noc(C)c1NC(=O)N(C)C[C@@H]1Oc2ccc(N(C)C)cc2CC(=O)N([C@H](C)CO)C[C@H]1C`, for which the inhibition was 24.7% (active).
Regarding `Cc1noc(C)c1NC(=O)N(C)C[C@@H]1Oc2ccc(NS(=O)(=O)c3cccs3)cc2C(=O)N([C@H](C)CO)C[C@@H]1C`, the inhibition is -1.63%.
Regarding `CNC[C@@H]1Oc2ccc(NC(=O)CCC(F)(F)F)cc2C(=O)N([C@@H](C)CO)C[C@H]1C`, the inhibition is 2.65%.
On to `CC(C)NC(=O)N(C)C[C@@H]1OCCCC[C@H](C)Oc2ccc(NC(=O)CCC(F)(F)F)cc2C(=O)N([C@@H](C)CO)C[C@H]1C`, for which the inhibition is -1.88%.
